Source: PubChem (several laboratories)
An excerpt weighted towards active compounds, which were near 1.4% of everything screened.
Bim-Bcl-2 – inhibitors of Bim-Bcl-2 interaction, human; P10415; Bead-based flow cytometry, Bim peptide-Bcl-2 binding; inhibition, % at 10 µM; 190,000 tested, 0.06% active; in the data active means inhibition above about 40%;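 further: 0% = no compound wells with probe peptide and 100% = reference peptide inhibitor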
Wee1 degr inh – blocks degradation of human Wee1 kinase; HeLa Luc-Wee1K328M stability, luciferase luminescence; 100% = proteasome inhibitor MG132 effect; reporter increase, % at 5 µM; 220,000 tested, 1.2% active;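 active means activation above the mean of all tested compounds plus 3 SD, set per screening run, cut at about 8.8% in these data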;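 further: cells exposed to compound for 20 h before luminescence read; 0% = DMSO alone and 100% = MG132 at 30 µM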
Bim-Bcl-XL – human Bim-Bcl-XL interaction inhibition | Q07817 | Bim peptide-Bcl-XL binding, bead flow cytometry, fluorescence | inhibition, % at 10 µM | 190,000 tested, 0.04% active | AID 1007
Bim-Bfl-1 – inhibitors of Bim-Bfl-1 interaction, human | Q16548 | Bead-based flow cytometry, Bim-Bfl-1 binding inhibition | 190,000 tested, 0.12% active | inhibition, % at 10 µM;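 further: 0% = wells without compound plus tracer and 100% = blocker peptide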
Bcl-B Bim block – disrupts Bim peptide binding to human Bcl-B; Q9HD36; bead-based flow cytometry; inhibition, % at 10 µM; 190,000 tested, 0.073% active; AID 951;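 further: 0% = tracer peptide without compound and 100% = reference inhibitor peptide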
Bim-Bcl-W – disrupts Bim peptide binding to human Bcl-W; Q92843; bead-based flow cytometry; inhibition, % at 10 µM; 190,000 tested, 0.02% active; AID 952;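 further: 0% = bound tracer without compound and 100% = peptide blocker; higher means less fluorescent Bim peptide bound to Bcl-W beads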
Target sequence (Q92843 whole entry, looked up): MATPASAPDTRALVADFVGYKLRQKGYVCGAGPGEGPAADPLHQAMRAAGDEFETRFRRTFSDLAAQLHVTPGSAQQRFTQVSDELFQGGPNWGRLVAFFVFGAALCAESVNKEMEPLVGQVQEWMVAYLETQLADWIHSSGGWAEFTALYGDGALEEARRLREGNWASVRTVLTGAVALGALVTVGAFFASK
Wee1 stab conf – human Wee1 degradation inhibition, confirmation; activation, % at 5 µM; shares compounds with Wee1 degr inh; 1,100 tested, 4% active; HeLa Luc-Wee1K328M degradation, luminescence; vehicle 0%, proteasome-blocked wells 100%; in the data active means activation above about 8.9%
The depositor's hits bear a star; . = no result given. Unless noted, no stated cut-off is given here; in the data, active means inhibition above about 40%.

SMILES	Bim-Bcl-2	Wee1 degr inh	Bim-Bcl-XL	Bim-Bfl-1	Bcl-B Bim block	Bim-Bcl-W	Wee1 stab conf
CN1CCN(Cc2nc3ccccc3n2C)CC1	-10	-1	-7	-12	-6	0	.
O=C(COc1ccc(Cl)cc1)N1CCN(C/C=C/c2ccccc2)CC1	-5	17*	-4	-16	-6	0	3
CCC12CN3CC(CC)(CN(C1)C3c1cccnc1)C2=O (stereo not given)	-1	0	-2	0	0	-2	.
Cc1cc(C(=O)CS(=O)c2ccc(F)cc2)cc(C)c1OC(=O)N(C)C (stereo not given)	-2	-1	-2	-3	-9	-5	.
Cn1c(NN=O)nc2ccccc21	-2	15*	-4	-2	-10	-4	2
O=C(COc1ccccc1)N1CCN(C/C=C/c2ccccc2)CC1	0	1	0	0	0	-1	.
CC12CN3CC(C)(CN(C1)C3c1cccs1)C2O (stereo not given)	-10	13*	-6	-6	-10	0	0
COc1cccc(C2(O)CCN(CC(=O)Nc3nc(C)cs3)CC2)c1	2	-2	-2	-3	0	0	.
CC1(C)C2([N+](=O)[O-])CN3CC1([N+](=O)[O-])CN(C2)C3c1cccnc1 (stereo not given)	.	14*	.	.	.	.	0
N#CC1(c2ccccc2)CCN(C2CC(=O)N(c3ccc4c(c3)OCO4)C2=O)CC1 (stereo not given)	-6	0	-3	-7	-4	-3	.
